# Screening data from PubChem.
# miR-122 sensor – blocks miR-122 activity in Huh7 sensor cells. Huh7 miR-122 Renilla luciferase sensor, 48 h; neutral wells = 0, positive control = 100. activation (reporter increase), % at 12.5 µM. 340,000 tested, 0.3% active;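 active = mean replicate activation score at least 90 and every replicate individually at or above 90; inconclusive = only one of the two criteria met; inactive = neither criterion met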;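 note: higher luciferase means less miR-122 activity so hits act as miR-122 inhibitors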
# PvdQ inh – P. aeruginosa PvdQ acylase inhibition | purified PvdQ acylase, fluorescence plate reader | inhibition, % at 10 µM | 340,000 tested, 0.063% active | AID 488965; in the data active = inhibition above about 30%, passing the limit was not always enough; inconclusive = no clear call, values can overlap the other calls;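 note: 0% = vehicle neutral wells and 100% = reference inhibitor wells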
# C2C12 statin – suppression of simvastatin myotoxicity; C2C12 myotubes + simvastatin, ATP luminescence, 48 h; scaled: DMSO 0, geranylgeraniol control 100; rescue of ATP level, % at 7.49 µM; 330,000 tested, 0.78% active; AID 602340;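 active = mean ATP rescue above about 67%, or every replicate alone reaching that limit, limit read from the data, passing the limit was not always enough; inconclusive = no clear call, values can overlap the other calls; inactive = mean under the limit and some replicate under it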;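 note: myotubes were challenged with 10 µM simvastatin during compound exposure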
# PGC1a acetyl inh – modulators of PGC1a acetylation | 350,000 tested, 0.17% active | U2OS PGC1a acetylation, AlphaScreen anti-acetyl-lysine; with virally co-expressed GCN5 acetyltransferase | inhibition, % at 15.6 µM;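 active = every replicate shows inhibition of at least 40%; inconclusive = mean inhibition at least 40% but some replicate below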;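 note: 0% = neutral control wells and 100% = positive control wells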
# DENV2 CPE – inhibitors of DENV2 cytopathic effect; DENV2-infected cells, cytopathic effect rescue, plate reader; CPE inhibition, % at 9.99 µM; 350,000 tested, 1.7% active; AID 651640; in the data active = CPE inhibition above about 20%, passing the limit was not always enough; inconclusive = no clear call, values can overlap the other calls; tested in BHK-21 cells;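 note: 0% = median of neutral control wells and 100% = median of positive control wells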
# Numbers without * were called inactive; ? = inconclusive; / = no result shown; ! = a repeat was not active; [ ] = dose if it differs, or a comment. Rows were chosen to be rich in hits. Some 2.2% of all compounds tested hit in one or more screens of this group.
SMILES,miR-122 sensor,PvdQ inh,C2C12 statin,PGC1a acetyl inh,DENV2 CPE
Cc1noc(C)c1S(=O)(=O)Nc1ccc2c(c1)C(=O)N([C@@H](C)CO)C[C@@H](C)[C@H](CN(C)C(=O)c1ccccc1)OCCCC[C@@H](C)O2,-3[16.7 µM],/,/,1,0
Cc1ccc(N(Cc2ccco2)C(=O)c2ccc(N3CCCCC3)c([N+](=O)[O-])c2)cc1,165*,14,0,-23,13
COCCNC(=O)CCC1CCN(C/C=C/c2ccccc2OC)CC1,-2,-3,-3,2,29*
COc1ccc(CN(C)C[C@H]2Oc3ccc(NS(=O)(=O)c4ccccc4)cc3CC(=O)N([C@@H](C)CO)C[C@@H]2C)cc1,3[16.7 µM],/,66*,-1,3
COc1ccc(S(=O)(=O)N(C)C[C@H]2OCCCC[C@@H](C)Oc3ccc(NC(=O)NC4CCCCC4)cc3C(=O)N([C@@H](C)CO)C[C@@H]2C)cc1,3[16.7 µM],/,/,19,-2
CC(C)NC(=O)N(C)C[C@@H]1Oc2ncc(C#Cc3ccc(F)cc3)cc2C(=O)N([C@@H](C)CO)C[C@H]1C,-4[16.7 µM],/,6,0,25*
COc1ccc(S(=O)(=O)NC2CC3CCC2C3)cc1Br (stereo not given),84,-6,4,-14,0
OCC1OC(Oc2c(Br)cc(Br)cc2Br)C(O)C(O)C1O (stereo not given),-3,-17,-6,63*,-5
COc1ccc(Cc2nc(-c3cccc(C)c3)no2)cc1,-3,-6,13,8,/
COc1ccc(C#Cc2ccc([C@@H]3[C@H](CO)N4CCCCN(C(=O)Nc5ccccc5)C[C@@H]34)cc2)cc1,-36[16.7 µM],/,/,-78,34*
O=C(/C=C/c1ccc2c(c1)OCO2)NCCSCc1cccc(Cl)c1,115*,-6,/,/,/
COc1ccc(S(=O)(=O)Nc2ccc3c(c2)C(=O)N([C@@H](C)CO)C[C@@H](C)[C@@H](CN(C)Cc2ccc4c(c2)OCO4)OCCCC[C@H](C)O3)cc1,-6[16.7 µM],/,90*,-10,22*
COc1ccc(C#Cc2ccc3c(c2)O[C@H](CN(C)C(=O)Nc2cccc(OC)c2)[C@H](C)CN([C@H](C)CO)S3(=O)=O)cc1,-1[16.7 µM],/,92*,10,-7
CC12CCC3c4ccc(OCCCO)c([N+](=O)[O-])c4CCC3C1CCC2=O (stereo not given),/,/,/,/,43*
CC(=O)Nc1cc(-c2ccc(C(=O)NC3CC3)cc2)cn2c(-c3cccc(C(C)=O)c3)cnc12,/,/,-25,5,1
CC(=O)N1CCc2cc(Br)cc(S(=O)(=O)NCCCN3CCC(C)CC3)c21,0,2,/,1,/
C[C@H]1CCCCO[C@H](CN(C)C(=O)NC2CCCCC2)[C@@H](C)CN([C@@H](C)CO)C(=O)c2cc(NC(=O)Nc3ccccc3)ccc2O1,-6[16.7 µM],/,/,14,27*
O=C(O)COc1ccc(/C=C2/SC(=S)N(Cc3ccccc3)C2=O)cc1,-3,-19,18,72*,-3
O=C(O)c1c2c(nc3ccc(S(=O)(=O)N4CCC(C(=O)NCc5ccccc5Cl)CC4)cc13)CCCC2,3,-1,77*,8,-4
CCOc1ccc(C(=O)Nc2nc(C)cc(C)n2)cc1[N+](=O)[O-],-3,4,93*,-2,/
C[C@@H]1CN([C@H](C)CO)S(=O)(=O)c2ccc(-c3cccc(C(=O)N(C)C)c3)cc2O[C@H]1CN(C)C(=O)Nc1ccc(F)cc1,3,/,-5,12,27*!
C[C@H]1CN([C@@H](C)CO)C(=O)c2cc(NC(=O)Nc3cccc4ccccc34)ccc2O[C@@H]1CN(C)C(=O)Nc1cccc2ccccc12,1[16.7 µM],/,11,6,1
Cc1cc(NC(=O)c2ccc(Cl)c(S(=O)(=O)N3CCOCC3)c2)no1,1,-3,128*,-2,0
Cc1ccc(S(=O)(=O)N(C)C)cc1NC(=O)COC(=O)C1CCCC1,8,-9,1,-1,34*
CCNc1ccc(Br)cc(C(=O)/C=C/c2ccc(Cl)cc2Cl)c1=O,-4,-6,82*,-7,/
SMILES,miR-122 sensor,PvdQ inh,C2C12 statin,PGC1a acetyl inh,DENV2 CPE
Cc1cccc(-c2nnc3n2N=C(c2ccccc2Br)CS3)c1,-7,-10,103*,0,/
COc1ccc([C@@H]2CC=C(C(=O)O)[C@H](c3ccccc3)N2S(=O)(=O)c2ccc(C)cc2)cc1OC,/,0,18,/,49*
CC(C)NC(=O)Nc1cccc2c1O[C@@H](CN(C)S(C)(=O)=O)[C@H](C)CN([C@H](C)CO)C2=O,2[16.7 µM],/,-22,-2,-2
CCOc1ccc2[nH]c(C)c(CN3CCOCC3)c(=O)c2c1,-4,-3,0,-3,11
CN(C(=O)c1ccc(N2CCCCC2)c([N+](=O)[O-])c1)C1CCS(=O)(=O)C1 (stereo not given),-2,-6,108*,3,-5
CC1(C(=O)NCc2ccccc2)CN(S(C)(=O)=O)CC(=O)N1CCc1ccccc1 (stereo not given),/,/,/,/,-7
CCO[C@H]1OC(C(=O)NCc2nc3ccccc3[nH]2)=C[C@@H](c2ccc(C(F)(F)F)cc2)[C@@H]1CCCO,-11,-21,7,10,1
C[C@@H]1CN([C@@H](C)CO)C(=O)CCCn2nncc2CO[C@@H]1CN(C)C(=O)C1CC1,1[16.7 µM],/,-4,7,9
COc1ccc([C@H]2CC(=O)C=C(c3ccc(Oc4ccccc4)cc3)C2)cc1OC,-9,-6,30,/,2
CCCNC(=O)N1CC2(CN(Cc3cccc(OC)c3)C2)c2c([nH]c3cc(OC)ccc23)[C@H]1CO,/,/,/,/,1
Cc1ccc(S(=O)(=O)N[C@@H]2CC[C@H](CCn3cc(C(C)C)nn3)O[C@@H]2CO)cc1,/,/,5,0,-9
COc1ccc2c(c1OC)C(=O)N(c1ccccn1)C2,7,-15,101*,3,/
C[C@H](CO)N1C[C@H](C)[C@@H](CN(C)C(=O)Cc2ccccn2)Oc2ncc(-c3ccc(F)cc3)cc2C1=O,-11[16.7 µM],/,-1,-14,?
CCS(=O)(=O)N1CC2(C1)[C@@H](c1ccccc1)[C@H](CO)N2Cc1ccccn1,/,/,/,-3,22*
COc1cccc(-c2ccc(C3[C@@H]4CN(C(=O)Nc5ccccc5F)C[C@H]3N4)cc2)c1 (stereo not given in full),/,/,/,-22,32*!
O=C(CSc1nnc(CNc2ccc(F)cc2)n1Cc1ccccc1)N1CCOCC1,-4,-17,102*,1,/
COC(=O)C[C@H]1C[C@H]2c3cc(NC(=O)C4CCOCC4)ccc3O[C@H]2[C@H](CO)O1,-3,/,6,1,46*
C[C@@H]1CN([C@H](C)CO)C(=O)Cc2cc(NS(=O)(=O)c3ccccc3)ccc2O[C@H]1CN(C)Cc1ccncc1,3[16.7 µM],/,-10,0,2
CCN1CCN(CCC(=O)Nc2ccc(Br)c(C)c2)CC1,10,-19,-4,12,23*
CO[C@H]1CN(C)C(=O)c2ccc(NC(=O)c3cc(C)on3)cc2OC[C@H](C)N(C(=O)C2CC2)C[C@H]1C,2[16.7 µM],/,-2,/,-2
